Source: PubChem
ARNT-TACC3 inh: disruptors of ARNT/TACC3 protein interaction, primary screen, biochemical, AlphaScreen, single concentration. AID 623870, 2012. AlphaScreen His-ARNT PAS-B/GST-TACC3 binding, luminescence; TACC3 fragment carries E629A point mutation. inhibition, % at 9.99 µM. Transforming acidic coiled-coil-containing protein 3 (Homo sapiens), Q9Y6A5. 0.66% of 390,000 active;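 active = mean inhibition of replicates at least 50% and at least half of replicates each reaching 50%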;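 also: 0% = complete ARNT plus TACC3 wells and 100% = ARNT alone without TACC3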
Casp6 inh: human caspase-6 inhibitors, primary screen, biochemical, VEID-R110 fluorescence, single point, set 2; AID 686996, 2013; inhibition, % at 12.5 µM; 0.53% of 350,000 active; P55212; purified caspase-6, Z-VEID-R110 cleavage fluorescence;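 active = mean inhibition across replicates at least about 35%, with every replicate also reaching that limit, limit read from the data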;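 also: 0% = median of neutral control wells and 100% = no fluorescence left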
Target sequence (P55212 24-179 limits assumed): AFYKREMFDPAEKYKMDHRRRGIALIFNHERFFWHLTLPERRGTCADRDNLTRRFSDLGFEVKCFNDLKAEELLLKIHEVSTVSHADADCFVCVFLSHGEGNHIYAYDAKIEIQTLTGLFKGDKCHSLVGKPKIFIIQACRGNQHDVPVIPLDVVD
Target sequence (P55212 194-293 limits assumed): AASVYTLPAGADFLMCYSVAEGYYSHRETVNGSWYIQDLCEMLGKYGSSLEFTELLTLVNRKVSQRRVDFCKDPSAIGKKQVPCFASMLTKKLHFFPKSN
PfHsp90 set2: growth inhibition of PfHsp90-expressing yeast, primary screen, antimalarial PfHsp90 inhibitor project, S. cerevisiae, BacTiter-Glo luminescence, single point, set 2; AID 504621, 2011; 0.32% of 310,000 active; inhibition, % at 9.4 µM; BacTiter-Glo ATP, 48 h; yeast lacking PDR1 and PDR3 efflux regulators;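 active = every replicate shows inhibition above about 80%, whatever the replicate mean, limit read from the data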;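 also: 0% = DMSO neutral controls and 100% = 20 µM radicicol positive controls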
NSD2 inh: NSD2 histone methyltransferase inhibitors, primary screen, biochemical, AlphaScreen, single concentration, set 2 | NSD2 peptide methylation, 120 min | inhibition, % at 12.5 µM | 0.54% of 310,000 active; in the data active = inhibition above about 50%
SIRT5 block: SIRT5 desuccinylase inhibitors, primary screen, biochemical, fluorescence imaging, single point, set 5 | NAD-dependent protein deacylase sirtuin-5, mitochondrial (Homo sapiens), Q9NXA8 | Purified SirT5, succinyl-peptide AMC, trypsin-coupled fluorescence | inhibition, % at 15 µM | 1.1% of 330,000 active | AID 652115, 2013; in the data active = inhibition above about 15%
Active calls of the source: *; / = no result given. Hits are enriched below; roughly 2.1% of the tested compounds scored in any of these assays.

SMILES	ARNT-TACC3 inh	Casp6 inh	PfHsp90 set2	NSD2 inh	SIRT5 block
CC(=O)N(Cc1cccc(F)c1)C[C@H]1[C@@H](c2ccccc2)[C@@H](CO)N1C(C)=O	/	-0.3	/	/	28.1*
COc1cccc(CNC(=O)[C@@H]2CCCN2)c1	/	-2.5	/	/	25.0*
CCOC(=O)[C@]12CCC=C1N(Cc1ccc(Cl)cc1Cl)C(=O)[C@H](CC(=O)NCCC(C)C)C2	/	0.3	/	/	2.7
COc1ccc(OC)c(NC(=O)CSc2sc3c(O)cc(=O)[nH]c3c2C#N)c1	7.2	43.4*	-12.0	/	12.5
CCN1CCN(C2=C(NS(=O)(=O)c3ccccc3)C(=O)c3ccccc3C2=O)CC1	/	47.7*	7.4	56.7*	-4.2
CCOC(=O)c1sc(NC(=O)CSc2nccn2C)nc1C	2.2	-1.9	-0.1	1.6	16.3*
O=C(N/N=C/c1cc([N+](=O)[O-])ccc1O)C1CCCCC1	66.5*	-5.3	6.3	-2.9	0.8
CN(C)C(=O)C[C@H]1CC[C@@H]2[C@H](COc3ccc(NC(=O)C4CC4)cc3C(=O)N2C)O1	3.3	1.3	/	/	14.4
CC(C)CC#Cc1ccc([C@@H]2[C@@H](CO)N3C(=O)CN(C(=O)CN4CCOCC4)C[C@@H]23)cc1	/	2.0	/	/	17.4*
COc1ccccc1Nc1nc(N)nc(CN2CCN(Cc3ccccc3)CC2)n1	19.1	/	/	2.9	/
COc1ccc(NC(=O)N(C)C[C@@H]2Oc3ccc(NS(=O)(=O)c4ccc(F)cc4)cc3CC(=O)N([C@@H](C)CO)C[C@H]2C)cc1	/	1.8	/	/	4.5
CO[C@@H]1CN(C)C(=O)c2cc(NC(=O)NC3CCCCC3)ccc2OC[C@H](C)N(CC2CCOCC2)C[C@@H]1C	/	-0.6	/	/	/
COc1ccc(N2CCN(Cc3nc(N)nc(Nc4ccccc4OC)n3)CC2)cc1	49.8*	/	14.0	15.6	/
C/C=C/c1ccc([C@@H]2[C@@H](CO)N(Cc3ccccn3)[C@H]2CNC(=O)CC)cc1	3.3	/	/	/	/
COc1ccccc1NC(=O)Nc1ccc2c(c1)C(=O)N(C)C[C@H](OC)[C@H](C)CN(C)[C@H](C)CO2	/	/	/	/	18.8*
COCC(=O)Nc1ccc2c(c1)C(=O)N(C)C[C@@H](OC)[C@@H](C)CN(CCC(F)(F)F)[C@H](C)CO2	-3.1	-4.7	/	/	0.0
CC1CCCCC1NS(=O)(=O)c1ccc(S(=O)(=O)N2CCN(CCC#N)CC2)cc1 (centres undefined)	/	44.8*	21.0	/	/
O=C(C[C@@H]1CC[C@@H](NC(=O)Nc2ccccc2F)[C@@H](CO)O1)NCc1ccc(Cl)cc1	-0.3	-1.1	/	/	1.6
COc1ccccc1C(=O)NNC(=S)NC(=O)c1sc2ccccc2c1Cl	2.5	/	-18.1	-0.6	/
COc1ccc(NC(=O)N(C)C[C@H]2Oc3ncc(C#CC(C)C)cc3C(=O)N([C@@H](C)CO)C[C@H]2C)cc1	-1.5	-2.9	/	/	-0.6
CC(=O)c1ccc(NC(=O)c2noc3c2CCC3)cc1	-4.6	32.0	-11.6	1.6	-0.9
COc1cc(C=c2c3ccccc3n3c2cc(-c2ccccc2)[n+]3C)cc(OC)c1OC	26.2	96.3*	-11.7	/	-0.3
COc1ccc(-c2cnc3c(c2)C(=O)N([C@H](C)CO)C[C@@H](C)[C@@H](CN(C)Cc2ccc(C(=O)O)cc2)O3)cc1	-1.1	-0.7	/	/	-2.1
CC(C)N1CCN(Cc2cnc(-c3ccccc3)s2)CC1CCO (centres undefined)	0.5	-3.0	8.4	-1.2	22.0*
COc1ccccc1-c1sc2cc3c(cc2c1-c1ccc(O)cc1)OCO3	-2.3	1.4	107.4*	/	/
CC(=O)N1CCc2c(sc(NC(=O)c3ccc([N+](=O)[O-])o3)c2C#N)C1	18.1	37.6*	0.9	/	3.1
